Shown are actives, neighbours in structure and some others; about 1.3% of the full set was active somewhere.
IL1B NFkB pot – enhances IL-1B driven NFkB nuclear translocation. AID 819. activation, % at 2 µM. 0.3% of 94,000 active. HUVEC IL-1B NFkB p65 nuclear translocation imaging;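 active means activation above 40%, about the mean plus 3 SD, also judged a hit on visual image review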;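 further: percent activation is computed from the nuclear over cytoplasmic p65 intensity ratio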
IL1B cytotox – toxic to HUVEC cells under IL-1B stimulation | HUVEC cell count loss, Hoechst imaging, IL-1B stimulated | cell count reduction, % at 2 µM | 0.41% of 94,000 active | AID 845;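 active means cell count reduction more than 3 SD above the screen-wide mean, cut at about 70% in these data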;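 further: normalized per plate to untreated control cells as the no-loss baseline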
IL1B NFkB inh – blocks IL-1B driven NFkB nuclear translocation in HUVEC cells | HUVEC IL-1B NFkB p65 nuclear translocation imaging | inhibition, % at 2 µM | 0.43% of 94,000 active | AID 796;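 active means inhibition above about 30% together with a positive call from visual inspection of the well image, limit read from the data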;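 further: nuclear over cytoplasmic p65 intensity ratio measured by imaging; 0% = IL-1B stimulated DMSO wells and 100% = unstimulated DMSO wells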
LYP act – activators of human LYP (PTPN22) phosphatase | Q9Y2R2 | recombinant LYP, DiFMUP fluorescence; 0 = plate median, 100 = signal doubled | activation, % at 2 µM | 0.11% of 96,000 active | AID 697;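 active means activation at 2 µM above a set limit, the mean plus 5 SD, cut at about 37% in these data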
Target sequence (Q9Y2R2 whole entry, looked up): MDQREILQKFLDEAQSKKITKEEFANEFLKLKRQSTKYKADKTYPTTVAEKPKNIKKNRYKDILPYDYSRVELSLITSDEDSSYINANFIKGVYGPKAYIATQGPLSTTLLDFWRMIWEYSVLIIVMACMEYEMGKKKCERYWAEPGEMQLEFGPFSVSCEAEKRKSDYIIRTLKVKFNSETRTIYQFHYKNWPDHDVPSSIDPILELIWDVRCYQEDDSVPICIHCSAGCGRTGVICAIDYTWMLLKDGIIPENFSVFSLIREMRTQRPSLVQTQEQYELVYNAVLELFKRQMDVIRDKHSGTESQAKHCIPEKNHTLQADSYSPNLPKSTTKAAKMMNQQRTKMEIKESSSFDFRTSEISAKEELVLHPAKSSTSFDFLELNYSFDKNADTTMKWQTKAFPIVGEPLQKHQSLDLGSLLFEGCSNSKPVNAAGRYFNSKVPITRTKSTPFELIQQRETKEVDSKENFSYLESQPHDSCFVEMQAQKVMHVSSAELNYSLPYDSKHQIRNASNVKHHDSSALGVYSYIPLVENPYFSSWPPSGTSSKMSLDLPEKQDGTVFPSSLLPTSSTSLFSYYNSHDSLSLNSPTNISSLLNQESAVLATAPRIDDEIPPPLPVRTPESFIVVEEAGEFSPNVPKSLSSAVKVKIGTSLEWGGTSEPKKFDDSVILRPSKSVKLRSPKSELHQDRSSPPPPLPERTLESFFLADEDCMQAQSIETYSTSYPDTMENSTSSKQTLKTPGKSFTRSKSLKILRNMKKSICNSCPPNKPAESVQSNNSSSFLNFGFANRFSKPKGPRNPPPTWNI
PTPN22 inh 2 – inhibitors of human LYP (PTPN22) phosphatase | recombinant LYP catalytic domain, DiFMUP fluorescence | inhibition, % at 2 µM | 0.21% of 96,000 active;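 active means inhibition at 2 µM at or above a set limit, the screen mean plus 3 SD, cut at about 24% in these data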;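 further: 0% = DMSO with enzyme and 100% = enzyme fully blocked by orthovanadate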
* marks the source's active call; other numbers are inactive results; nt = not tested or not shown.

SMILES	IL1B NFkB pot	IL1B cytotox	IL1B NFkB inh	LYP act	PTPN22 inh 2
Cc1c(Cc2ccccc2)sc(NC(=O)Cc2ccccc2)c1C(N)=O	-2.0	-1.5	2.0	-1.1	-1.4
COc1cc(C2/C(=C(/O)c3ccc(OCC(C)C)cc3)C(=O)C(=O)N2CCN(C)C)ccc1O (stereo unspecified)	41.2*	-96.7	-41.3	4.1	-4.5
Cn1c(N)c(C(=O)COC(=O)CCCc2c[nH]c3ccccc23)c(=O)n(C)c1=O	-1.6	-6.6	1.6	-13.7	12.8
O=C(CCCCn1c(=O)[nH]c2ccsc2c1=O)NCc1ccc2c(c1)OCO2	-64.0	33.3	64.0*	4.4	-4.9
CCN(Cc1ccncc1)C(=O)C1CCN(S(=O)(=O)c2cccs2)CC1	-3.8	-14.4	3.8	2.7	-4.4
Cc1nc(-c2ccccc2)sc1C(=O)CSc1ccc(F)cc1	-36.0	-20.9	36.0*	-1.3	4.6
COc1ccc(C2C3=C(CC(C)(C)CC3=O)Nc3c2c(=O)[nH]c(=O)n3Cc2ccccc2)cc1 (stereo unspecified)	101.7*	2.2	-101.7	9.4	-11.5
O=C(CCl)Nc1cc(-c2ccccc2)nn1-c1ccccc1	16.6	87.6*	-16.6	-6.4	7.0
CC(C)(O)C#Cc1ccc(C(=O)NCc2ccccc2)s1	nt	nt	nt	-5.1	2.6
CCOC(=O)c1ccc(Nc2nc(-c3cccnc3)nc3ccccc23)cc1	18.2	86.0*	-18.2	-2.8	3.3
O=C(Nc1ccc(-c2nc3ccccc3o2)cc1)c1ccc(N2C(=O)C3C4C=CC(C4)C3C2=O)cc1 (stereo unspecified)	36.9	-8.7	-36.9	5.1	-2.8
c1ccc2oc(-c3ccc4nc[nH]c4c3)nc2c1	-51.7	-31.3	51.7*	-6.9	7.4
O=c1c(-c2nnc(SCc3ccc(Cl)cc3Cl)o2)cccn1Cc1ccccc1	6.5	-32.2	-6.5	-22.8	24.8*
Cc1cccc(N(C)S(=O)(=O)c2ccc3[nH]c(=O)c(=O)[nH]c3c2)c1	-8.7	73.3*	8.7	5.8	-7.4
CN(C)S(=O)(=O)c1ccc2c(c1)c(=O)c(C(=O)N1CCOCC1)cn2C	-65.6	-76.5	65.6*	9.0	-8.9
Cc1ccccc1-n1ncc2c(SCC(=O)NCc3cccs3)ncnc21	104.6*	-12.3	-104.6	-0.8	0.2
COC(=O)c1cn(C(=O)c2ccco2)c2ccccc12	6.7	-8.2	-6.7	8.9	-9.0
COc1cc(S(=O)(=O)n2nc(C)cc2C)c(OC)cc1Cl	-46.1	-20.6	46.1*	-7.1	8.8
Cn1c(CSc2nc3ccccc3s2)nnc1SCC(=O)NCc1cccnc1	-7.9	-23.3	7.9	-6.0	6.5
CCOc1ccc(N(CC(=O)Nc2cccc(OC)c2)S(=O)(=O)c2c(C)noc2C)cc1	-49.5	-18.2	49.5*	-6.1	4.5
CCOC(=O)c1cccc(Nc2nc(C)cc(C)n2)c1	1.6	82.7*	-1.6	1.4	-4.3
CC(=O)C(=Nc1ccccc1Cl)NNc1ccc(Cl)cc1	8.8	19.6	-8.8	-9.4	8.9
Cc1nnc(C)n1/N=C/c1cc(Br)cc(Br)c1O	nt	nt	nt	-3.6	0.2
Cc1nc2c(c(=O)n1CCC1=CCCCC1)c1nc3ccccc3nc1n2/N=C/c1ccccc1	11.5	2.5	-11.5	-38.6	38.7*
C=CCn1c(-c2cccn(Cc3ccc(Cl)cc3Cl)c2=O)n[nH]c1=S	3.9	2.8	-3.9	-8.3	10.4
SMILES	IL1B NFkB pot	IL1B cytotox	IL1B NFkB inh	LYP act	PTPN22 inh 2
O=C(Nc1ccccc1)OCCNC(=O)c1ccccc1	40.0*	-65.6	-40.0	0.9	-1.3
Cc1cc(N2C(=O)C3CC=CC(C)C3C2=O)no1 (stereo unspecified)	-5.7	8.8	5.7	0.9	-1.5
CCOC(=O)C(CC)(CC)C(=O)/C=C/c1cccc(Br)c1	-3.5	13.0	3.5	-0.3	2.5
O=C(NCc1ccncc1)C1CCN(S(=O)(=O)Cc2ccccc2)CC1	11.5	2.7	-11.5	-8.9	11.0
CCOC(=O)N/N=C/c1ccc(C)o1	-32.7	-12.3	32.7*	5.2	-3.0
CCOc1ccc(/C=N/NC(=O)COc2ccccc2-c2ccccc2)cc1	11.3	-12.4	-11.3	4.4	0.8
COc1ccc(N=C2S/C(=C\c3ccc(N4CCOCC4)o3)C(=O)N2CCc2c[nH]c3ccccc23)cc1	-48.2	8.2	48.3*	-14.2	16.4
COc1ccc(NC(=S)NC(NC(=O)c2ccc(Cl)cc2Cl)C(Cl)(Cl)Cl)c([N+](=O)[O-])c1 (stereo unspecified)	-4.9	-4.8	4.9	-9.9	10.4
COc1ccc(CCNC(=O)CN2CCC(C)CC2)cc1OC	25.1	-2.8	-25.1	0.1	-1.5
CC(=O)c1c(C)[nH]c(C(=O)N2CCc3ccccc32)c1C	-2.2	-37.3	2.2	0.3	-3.2
